PubChem BioAssay (NCATS)
Records with an inconclusive call do not appear. A call without a number means that no potency is given here. Active and inactive are the calls of the source. Calls follow the shape of the dose curve; as a rule, active = well fitted cell-killing curve with a large enough effect; inconclusive = small, poorly fitted or top-dose-only effect; inactive = flat fitted curve, though single readings scatter. Peptide text beside a SMILES is read from it. * marks the point of attachment. Hexanoyl = CCCCCC(=O)*

assay: KB-3-1 Cancer Cell Toxicity qHTS against the NCATS CANVASS Library (AID 1347366); conditions: KB-3-1 viability, CellTiter-Glo luminescence, 72 h; series mostly up to 46.1 µM; also: nearly all actives have a fitted effect of over 75% in size
Text: Natural products and their derivatives continue to be wellsprings of nascent therapeutic potential. However, many laboratories have limited resources for biological evaluation, leaving their previously isolated or synthesized compounds largely or completely untested. To address this issue, the Canvass library of natural products was assembled (https://tripod.nih.gov/canvass), in collaboration with academic and industry researchers, for quantitative high-throughput screening (qHTS) across a diverse set of cell-based and biochemical assays. The pure (>85% purity by liquid chromatography/mass spectrometry [LC/MS]) Canvass library of 346 natural products were submitted by 45 academic laboratories and companies around the world. We collected pure natural products to circumvent deconvolution and structure elucidation due to time and resource limitations. The library was formatted into 1536-well plates and evaluated in 50 qHTS (in an 11-pnt concentration series) bioassays with broad scope of disease-relevant mechanisms. The resulting data set from 50 different assays was then systematically analyzed to identify overall trends and specific natural products with interesting biological activities. Reported herein are the results of each individual qHTS and their corresponding assay protocol. […] National Center for Advancing Translational Sciences (NCATS), Rockville, MD National Institute of Health (NIH), Bethesda, Maryland
Cancer Cell Toxicity qHTS protocol 1. In a 1536 well, tissue culture treated white solid bottom plates (Corning 7494), 5 uL of KB-3-1 cell solution (final concentration of 500 cells / well) was dispensed using the Multidrop Combi dispenser (Thermo Fisher Scientific) into columns 3-48, rows 1-32. DMEM + 10% FBS + 100 U/mL penicillin / 100ug/mL streptomycin media solution was dispensed into column 1-2, row 1-32 also using the Multidrop Combi dispenser. 2. Control and Compounds were pin transferred (~23nL volume) to the assay plates via Wako Pin-tool (Wako Automation, Richmond VA) equipped with a 1536 pin head. The compounds were transferred to columns 5-48 resulting in a final concentration ranging from 0.17 nM to 103 uM. Dose response titration of Bortezomib was pin transferred into column 3, rows 1-32 (2mM; 1:2 dilution; 16 points; n = 2) resulting to a final concentration range of 0.3nM - 9.2uM. 3. The assay plates were further incubated in the at 37C, 5% CO2, 95% Rh for 72 hr. 4. After incubation, 2.5uL of CellTiter-Glo reagent (Promega) was added to the assay plates (column 1-48, rows 1-32) using the Multidrop Combi dispenser. 5. The assay plates were incubated at room temperature for 10 minutes. 6. Luminescence signal was acquired via the ViewLux plate reader (PerkinElmer) using a clear emission filter, 1 sec exposure, and 1x binning settings.
Potency is read from the fitted curve at half-maximal effect.

| Compound | Potency | outcome |
| --- | --- | --- |
| C[C@@]12CCC[C@@](C)(C(=O)OP(=O)(O)OC[C@H]3O[C@@H](n4cnc5c(N)ncnc54)[C@H](O)[C@@H]3O)[C@H]1C[C@@H](O)[C@@]13C[C@@H](CC[C@@H]21)[C@](C)(O)C3 | inactive | – |
| C/C(=C\[C@@H](C)CC/C=C/CC/C=C/C(=O)O)[C@H](O)[C@H](C)C(=O)CCCC1CC(=O)NC(=O)C1 | inactive | – |
| O=C1CC(c2ccc(O)cc2)Oc2cc(O)ccc21 (stereo not given) | inactive | – |
| C[C@@]12CCC[C@@](C)(C(=O)O)[C@H]1CC[C@@]13C[C@@H](CC[C@H]12)[C@](C)(O)C3 | inactive | – |
| CC(C)=CCC[C@]12c3cc4c(cc3CC[C@@]1(C)[C@H](C)CC[C@@H]2O)[nH]c1ccccc14 | inactive | – |
| CN1CC[C@@]23c4ccccc4N[C@@H]1[C@@]21CCN(C)[C@@H]3Nc2ccccc21 | inactive | – |
| CCC(=O)N[C@@H](C[C@H](C)C(Cl)(Cl)Cl)C(=O)N1C(=O)C=C(OC)[C@@H]1CC(C)C | inactive | – |
| C/C1=C/[C@@H](C)[C@H](O)[C@@H](O)/C=C/CC/C=C/C(=O)O[C@@H]1[C@H](C)C(=O)CCCC1CC(=O)NC(=O)C1 | inactive | – |
| C=C(Cl)[C@](Cl)(CBr)CC[C@@H](Br)C(C)(C)Cl | 20.9 µM (active) | – |
| CC(C)[C@]12CC[C@@]3(C)[C@H](C)CC[C@H](O)[C@@]3(CC1)c1cc3c(cc12)[nH]c1ccccc13 | inactive | – |
| C=CC(CCCCC)C1C(=O)NC(=O)C1C(=O)C1C(/C=C/C)C=CC2CC(C(=O)O)CC(C)C21 (stereo not given) | inactive | – |
| CCCCCC(=O)N[C@@H](CC(C)C)C(=O)N[C@H](C=O)CCC(=O)O (Hexanoyl-Leu-Glu-aldehyde) | inactive | – |
| C=CC(C)(C)C(=O)[C@@H](C)[C@@H]1CC[C@@](C)(C=C)O1 | inactive | – |
| CC1=C2CC[C@]3(C)[C@H](CC=C4[C@@H]5CC(C)(C)CC[C@@H]5C(=O)[C@H](O)[C@]43C)[C@@]2(C)C=C(O)C1=O | inactive | – |
| CC(=O)c1c(C)cc2c(c1O)C(=O)c1c(O)cc(O)cc1C2=O | inactive | – |
| C/C=C/C1C=CC2CC(C)CC(C)C2C1C(=O)CC(=O)NC(CO)C/C=C/CCCCC (stereo not given) | inactive | – |
| C/C=C(/C)c1c(Cl)c(OC)c(C)c2c1Oc1c(Cl)c(O)c(Cl)c(C)c1C(=O)O2 | inactive | – |
| C/C=C/[C@H]1[C@H]2C(=O)c3c(O)c(C)c(O)c(C)c3[C@]1(C(=O)O)C(=O)C=C2C | inactive | – |
| CC(=O)O[C@H]1c2ccccc2-c2c3c(cc4c2[C@@H]1N(C(C)=O)CC4)OCO3 | inactive | – |
| CO[C@@H](C[C@@H](C)[C@@H](O)/C=C/C=C/CNC(=O)C(C)(C)[C@H](O)\C(C)=C/C=C\C=C\Cc1cnco1)[C@]1(O)[C@@H](C)C(=O)N(C)[C@@]12COC2=O | inactive | – |

| Compound | Potency | outcome |
| --- | --- | --- |
| COc1cc(C2OCC3C(c4ccc(O)c(OC)c4)OCC23)ccc1O (stereo not given) | – | inactive [at 9.19 µM] |
| COc1ccc(-c2oc3cc(OC)cc(OC)c3c(=O)c2O)cc1 | inactive | – |
| C=CC(CCCCC)C1C(=O)NC(=O)C1C(=O)C1C2C(C)CC(C(=O)O)CC2CC1(O)C(=O)/C=C/C (stereo not given) | inactive | – |
| C[C@H](CCC(O)C(C)(O)CO)[C@@]1(O)CC[C@@]2(C)C3=C(CC[C@@]21C)[C@@]1(C)CCC(OC(=O)CCC(=O)O)C(C)(C)[C@@H]1CC3 (stereo not given in full) | inactive | – |
| C[C@]12CC[C@]3(C1)[C@H](CC2=O)C[C@@H](OC(=O)c1ccccc1)[C@H]1[C@](C)(C(=O)O)CCC[C@@]13C | 18.7 µM (active) | – |
| C/C1=C/[C@@H](C)[C@H](O)[C@@H](O)/C=C/CC/C=C/C(=O)O[C@@H]1[C@H](C)C(=O)/C=C/CC1CC(=O)NC(=O)C1 | inactive | – |
| C/C=C/c1cc2c(c(=O)o1)C(=O)[C@@H](O)[C@H](C)O2 | inactive | – |
| CN1C(=O)C(=O)N2C(=C[C@]3(c4c[nH]c5ccccc45)c4ccccc4N[C@H]23)C1=O | inactive | – |
| Oc1ccc(C2Oc3cc(O)c4c(c3[C@@H]2c2cc(O)cc(O)c2)[C@H]2C(c3ccc(O)cc3)c3c(O)cc5c(c3[C@H]2C4c2ccc(O)cc2)[C@H](c2cc(O)cc(O)c2)C(c2ccc(O)cc2)O5)cc1 (stereo not given in full) | 13.2 µM (active) | – |
| CC[C@H](O)CCCCC[C@@H]1NC(=O)[C@H]2CCCCN2C(=O)[C@H]([C@H](C)CC)NC(=O)[C@H](Cc2cn(OC)c3ccccc23)NC1=O | inactive | – |
| CC1=C(C)C(=O)OC(C(C)C2(O)CCC3C4C5OC5C5(O)CC=CC(=O)C5(C)C4CCC32C)C1 (stereo not given) | inactive | – |
| C=C(C)C(=O)O[C@H]1C[C@@]2(C)OC(=CC2=O)/C(C)=C\[C@H]2OC(=O)C(=C)[C@H]12 | 3.32 µM (active) | – |
| C/C(=C\[C@H](C)C(=O)CCCC1CC(=O)NC(=O)C1)[C@@H]1OC(=O)/C=C/CC/C=C/[C@H](O)[C@@H](O)[C@@H]1C | 6.62 µM (active) | – |
| C=C1CC[C@@H](O[C@H]2C[C@@](O)([C@H](C)NC(=O)c3[nH]c(C)c(Cl)c3Cl)[C@H](O)[C@@H](C)O2)[C@@H]2C=C[C@H](C)C(/C(O)=C3/C(=O)[C@H](C(C)C)N([C@@H]4O[C@H](C)[C@H](OC(N)=O)[C@H](OC(C)=O)[C@@H]4OC)C3=O)[C@@H]12 (stereo not given in full) | inactive | – |
| C=C[C@@](C)(O)CC[C@@H]1[C@@]2(C)CCCC(C)(C)[C@@H]2CC[C@@]1(C)O | inactive | – |
| COc1cc2ccc(=O)oc2c(O)c1O[C@@H]1O[C@H](CO)[C@@H](O)[C@H](O)[C@H]1O | inactive | – |
| C[C@]12CCC[C@](C)(C(=O)O)[C@@H]1CC[C@@]1(C)c3cocc3CC[C@H]21 | inactive | – |
| C=C[C@]1(C)CC[C@@H]([C@H](C)C(=O)/C=C/C(C)(C)O)O1 | inactive | – |
| C[C@@]1(CCC(=O)Nc2c(O)ccc(C(=O)O)c2O)C(=O)C=C[C@]23C[C@H]4C[C@H](O[C@@]4(C)C2)C31 (stereo not given in full) | inactive | – |
| CC(C)=CCC/C(C)=C/Cc1cc([C@@H]2CC(=O)c3c(cc(O)c(CC=C(C)C)c3O)O2)ccc1O | inactive | – |
